The text below walks through data of publication PMC5700166.

What all share (test): protein-binding microarray (PBM); PBM: ~300 nM protein, 6 mM HEPES pH 7.8, 80 mM KCl, 0.5 mM EDTA, 0.5 mM EGTA, 6% glycerol, 35 ng/ul poly-dIdC, 1% milk, 1 h, room temperature; Ap Aiptasia and Nv Nematostella (sea anemones) / Co Capsaspora / Aq Amphimedon (sponge) / Dm Drosophila / Hu human; RHD is the Rel homology domain; high values mean tight binding
Conditions in all cases: dsDNA, one strand shown

The target in one assay is T1, GST-Ap-NF-kB RHD (Exaiptasia pallida (Aiptasia), UniProt A0A913YAJ5 2-422).
T1 sequence: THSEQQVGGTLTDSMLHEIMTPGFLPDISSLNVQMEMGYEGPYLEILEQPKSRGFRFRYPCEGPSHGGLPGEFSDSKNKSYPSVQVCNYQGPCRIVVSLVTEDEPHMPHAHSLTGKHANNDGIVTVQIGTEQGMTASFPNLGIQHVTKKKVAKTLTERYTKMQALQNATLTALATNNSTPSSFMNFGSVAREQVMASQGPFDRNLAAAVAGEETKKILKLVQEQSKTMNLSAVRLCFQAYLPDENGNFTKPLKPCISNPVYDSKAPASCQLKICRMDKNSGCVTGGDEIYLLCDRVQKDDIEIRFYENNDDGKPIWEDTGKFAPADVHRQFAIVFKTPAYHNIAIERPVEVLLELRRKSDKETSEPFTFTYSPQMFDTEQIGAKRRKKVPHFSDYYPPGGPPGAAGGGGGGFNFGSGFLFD

In assay [1] the target is T2, GST-Nv-NF-kB (Cys allele) (Nematostella vectensis, UniProt E5G601 2-411).
T2 sequence: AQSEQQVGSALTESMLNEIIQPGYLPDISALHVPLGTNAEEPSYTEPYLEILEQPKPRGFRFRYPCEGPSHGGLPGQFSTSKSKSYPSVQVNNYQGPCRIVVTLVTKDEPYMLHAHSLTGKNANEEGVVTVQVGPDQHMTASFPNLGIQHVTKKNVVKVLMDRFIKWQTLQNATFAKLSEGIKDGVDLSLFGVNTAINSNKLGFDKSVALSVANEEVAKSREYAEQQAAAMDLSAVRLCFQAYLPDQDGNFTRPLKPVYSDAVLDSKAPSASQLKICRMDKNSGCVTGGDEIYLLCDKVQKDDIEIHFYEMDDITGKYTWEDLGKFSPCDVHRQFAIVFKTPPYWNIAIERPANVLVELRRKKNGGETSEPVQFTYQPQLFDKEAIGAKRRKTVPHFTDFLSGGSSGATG

The target of assay [2] is T3, GST-Nv-NF-kB (Ser allele) (Nematostella vectensis, UniProt A7UNT2 2-411).
T3 sequence: T2 sequence with Q21R, C66S, S207N, E215Q, V217A, E225K, A268E, D399E

The next assay addresses T4, GST-Co-NF-kB (Capsaspora owczarzaki, UniProt F1ARL5 200-546).
T4 sequence: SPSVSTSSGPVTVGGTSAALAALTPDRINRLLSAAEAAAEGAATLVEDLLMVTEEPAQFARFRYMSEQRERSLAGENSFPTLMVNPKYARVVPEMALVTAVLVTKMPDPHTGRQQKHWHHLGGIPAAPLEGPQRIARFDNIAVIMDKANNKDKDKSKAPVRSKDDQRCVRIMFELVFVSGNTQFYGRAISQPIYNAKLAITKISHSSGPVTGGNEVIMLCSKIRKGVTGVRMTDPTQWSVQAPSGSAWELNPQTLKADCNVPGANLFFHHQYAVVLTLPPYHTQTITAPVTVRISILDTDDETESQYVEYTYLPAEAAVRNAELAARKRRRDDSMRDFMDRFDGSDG

Another assay addresses T5, GST-Aq-NF-kB (Amphimedon queenslandica, UniProt A9Y5G7 2-389).
T5 sequence: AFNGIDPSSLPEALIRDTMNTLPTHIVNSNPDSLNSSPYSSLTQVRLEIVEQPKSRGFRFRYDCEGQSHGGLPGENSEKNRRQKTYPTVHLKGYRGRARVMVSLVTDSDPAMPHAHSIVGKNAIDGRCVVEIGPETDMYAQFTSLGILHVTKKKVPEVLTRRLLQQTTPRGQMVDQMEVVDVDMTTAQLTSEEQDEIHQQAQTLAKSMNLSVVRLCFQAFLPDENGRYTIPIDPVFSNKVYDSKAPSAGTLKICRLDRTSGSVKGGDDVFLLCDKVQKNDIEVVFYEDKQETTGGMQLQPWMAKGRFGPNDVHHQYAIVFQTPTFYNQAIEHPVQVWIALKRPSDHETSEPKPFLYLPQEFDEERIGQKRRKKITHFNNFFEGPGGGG

In another assay the target is GST-Hu-p50 (Homo sapiens, UniProt P19838 7-356).
Sequence of GST-Hu-p50 (P19838 7-356): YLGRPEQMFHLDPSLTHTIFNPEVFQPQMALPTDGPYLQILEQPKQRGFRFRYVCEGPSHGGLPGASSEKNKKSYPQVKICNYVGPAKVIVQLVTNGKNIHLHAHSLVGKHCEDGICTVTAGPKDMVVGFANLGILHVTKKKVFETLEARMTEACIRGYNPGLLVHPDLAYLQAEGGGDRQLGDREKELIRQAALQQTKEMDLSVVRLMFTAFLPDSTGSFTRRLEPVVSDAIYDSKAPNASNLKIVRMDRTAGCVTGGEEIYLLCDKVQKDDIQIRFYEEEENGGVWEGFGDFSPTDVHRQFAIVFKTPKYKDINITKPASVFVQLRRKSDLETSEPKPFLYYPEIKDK
The target in a further assay is T6, GST-Dm-Relish (Drosophila melanogaster, UniProt Q94527 99-473).
T6 sequence: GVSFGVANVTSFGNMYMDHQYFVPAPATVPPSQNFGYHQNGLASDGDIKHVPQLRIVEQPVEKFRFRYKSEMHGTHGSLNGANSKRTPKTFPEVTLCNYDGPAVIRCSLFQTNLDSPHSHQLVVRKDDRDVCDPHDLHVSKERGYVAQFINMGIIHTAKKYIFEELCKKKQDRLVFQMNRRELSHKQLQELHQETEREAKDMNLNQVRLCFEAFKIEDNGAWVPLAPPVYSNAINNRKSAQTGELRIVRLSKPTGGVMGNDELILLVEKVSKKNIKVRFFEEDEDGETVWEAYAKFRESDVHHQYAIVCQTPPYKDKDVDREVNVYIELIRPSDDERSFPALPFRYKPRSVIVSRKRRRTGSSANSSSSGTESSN

Positions count from the first letter of the chain named.

Turning to “CCGATTAACATCAGGGAAACAAATGATGTTAATCGGGTCTTGATTCGCTTGACGCTGCTG”, the binding signal in the assay with GST-Ap-NF-kB RHD came to 1.7 z-score; in assay [1], 3.05 z-score; in assay [2] it was 3.17 z-score; with GST-Co-NF-kB it was 4.61 z-score; with GST-Aq-NF-kB it was 3.12 z-score; with GST-Hu-p50 it was 1.97 z-score.
With “CCGATTAACATCAGAGTGGGAAATGATGTTAATCGGGTCTTGATTCGCTTGACGCTGCTG”, the binding signal in the assay with GST-Ap-NF-kB RHD stood at 1 z-score; in assay [1] it was 2.45 z-score; in assay [2] it was 1.89 z-score; in the assay with GST-Co-NF-kB it was 2.83 z-score; with GST-Aq-NF-kB, 1.64 z-score; in the assay with GST-Hu-p50, 2.27 z-score.
Turning to “CCGATTAACATCAAGGAAATTTCTGATGTTAATCGGGTCTTGATTCGCTTGACGCTGCTG”, the binding signal came to 1.71 z-score with GST-Aq-NF-kB and 1.21 z-score in the assay with GST-Hu-p50.
As for “CCGATTAACATCAGCTATTTCCCTGATGTTAATCGGGTCTTGATTCGCTTGACGCTGCTG”, the binding signal with GST-Ap-NF-kB RHD is 2.08 z-score; in assay [1] it was 3.01 z-score; in assay [2], 3.4 z-score; in the assay with GST-Co-NF-kB, 2.17 z-score; in the assay with GST-Aq-NF-kB it was 3.31 z-score; with GST-Hu-p50, 1.83 z-score.
Consider “CCGATTAACATCAAGCATTTCCCTGATGTTAATCGGGTCTTGATTCGCTTGACGCTGCTG”, for which the binding signal with GST-Ap-NF-kB RHD worked out at 2.4 z-score; in assay [1] it was 4.4 z-score; in assay [2], 4.14 z-score; with GST-Co-NF-kB, 2.36 z-score; with GST-Aq-NF-kB, 3.63 z-score; with GST-Hu-p50, 2.72 z-score.
Regarding “CCGATTAACATCATGGGGAGGAATGATGTTAATCGGGTCTTGATTCGCTTGACGCTGCTG”, the binding signal is 3.58 z-score in the assay with GST-Ap-NF-kB RHD; 3.68 z-score in assay [1]; 4.26 z-score in assay [2]; 6.46 z-score with GST-Co-NF-kB; 2.28 z-score with GST-Aq-NF-kB; 2.59 z-score with GST-Hu-p50.
As for “CCGATTAACATCAGGAAGCTCCCTGATGTTAATCGGGTCTTGATTCGCTTGACGCTGCTG”, the binding signal turned out to be 1.2 z-score with GST-Ap-NF-kB RHD, 1.37 z-score in assay [1], 3.72 z-score with GST-Aq-NF-kB and 1.33 z-score with GST-Hu-p50.
For “CCGATTAACATCATATTTTCCCATGATGTTAATCGGGTCTTGATTCGCTTGACGCTGCTG”, the binding signal in the assay with GST-Ap-NF-kB RHD worked out at 2.18 z-score; in assay [1] it was 4.42 z-score; in assay [2], 5.61 z-score; with GST-Co-NF-kB, 4.34 z-score; with GST-Aq-NF-kB it was 2.52 z-score; in the assay with GST-Hu-p50 it was 4.15 z-score.
As for “CCGATTAACATCAGCACGGGAAATGATGTTAATCGGGTCTTGATTCGCTTGACGCTGCTG”, the binding signal came out at 1.76 z-score with GST-Ap-NF-kB RHD; 2.98 z-score in assay [1]; 2.41 z-score in assay [2]; 2.59 z-score with GST-Co-NF-kB; 2.77 z-score with GST-Aq-NF-kB; 1.64 z-score with GST-Hu-p50.
“CCGATTAACATCAGATATTACCCTGATGTTAATCGGGTCTTGATTCGCTTGACGCTGCTG”: the binding signal with GST-Ap-NF-kB RHD is 2.58 z-score; in assay [1], 3.48 z-score; in assay [2] it was 3.01 z-score; with GST-Co-NF-kB, 2.75 z-score; with GST-Aq-NF-kB, 4.82 z-score; with GST-Hu-p50, 2.16 z-score.
Consider “CCGATTAACATCAGGAATGTCCATGATGTTAATCGGGTCTTGATTCGCTTGACGCTGCTG”, for which the binding signal with GST-Aq-NF-kB amounted to 1.06 z-score.
Turning to “CCGATTAACATCAAGAAATTCCGTGATGTTAATCGGGTCTTGATTCGCTTGACGCTGCTG”, the binding signal in the assay with GST-Aq-NF-kB is 1.24 z-score; with GST-Hu-p50, 1.41 z-score.
Take “CCGATTAACATCACGGATTGCCCTGATGTTAATCGGGTCTTGATTCGCTTGACGCTGCTG”: in the assay with GST-Aq-NF-kB, the binding signal worked out at 1.2 z-score.
Consider “CCGATTAACATCAAGGTGGGAATTGATGTTAATCGGGTCTTGATTCGCTTGACGCTGCTG”, for which the binding signal with GST-Ap-NF-kB RHD is 1.55 z-score; in assay [1], 3.21 z-score; in assay [2], 2.3 z-score; with GST-Co-NF-kB, 2.52 z-score; with GST-Aq-NF-kB, 1.99 z-score; in the assay with GST-Hu-p50, 1.71 z-score.
On to “CCGATTAACATCAAAATTTTCCGTGATGTTAATCGGGTCTTGATTCGCTTGACGCTGCTG”, for which the values for the binding signal with GST-Aq-NF-kB and in the assay with GST-Hu-p50 were 1.74 z-score and 1.66 z-score, respectively.
Take “CCGATTAACATCAGGAATATCCCTGATGTTAATCGGGTCTTGATTCGCTTGACGCTGCTG”: the binding signal in the assay with GST-Ap-NF-kB RHD was found to be 2.84 z-score; in assay [1], 3.66 z-score; in assay [2], 2.12 z-score; with GST-Co-NF-kB it was 1.54 z-score; with GST-Dm-Relish, 2.78 z-score; with GST-Aq-NF-kB it was 6.03 z-score. The sequence also yielded a binding signal with GST-Hu-p50 of 3.26 z-score.
“CCGATTAACATCAACGGTGGGAATGATGTTAATCGGGTCTTGATTCGCTTGACGCTGCTG”: the binding signal with GST-Ap-NF-kB RHD is 1.12 z-score; in assay [1], 1.46 z-score; in assay [2], 1.15 z-score; with GST-Co-NF-kB, 2.19 z-score; with GST-Aq-NF-kB, 2.42 z-score; with GST-Hu-p50, 1.41 z-score.
For “CCGATTAACATCATCCCGGGAAATGATGTTAATCGGGTCTTGATTCGCTTGACGCTGCTG”, the binding signal with GST-Ap-NF-kB RHD is 1.98 z-score; in assay [1], 2.94 z-score; in assay [2], 2.26 z-score; in the assay with GST-Co-NF-kB it was 3.63 z-score; in the assay with GST-Aq-NF-kB it was 2.23 z-score; in the assay with GST-Hu-p50, 1.36 z-score.
